# How the values were obtained:
# Test in all cases: SPOT peptide array binding signal intensity (averaged, normalized) (arbitrary units (background-subtracted, floor 0; scale differs between SH3 domains)); higher = stronger binding of the SH3 domain to the peptide
# AgAbp1 = biological target: AgAbp1
# How it was run: (§1)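 GST-SH3 fusions from four yeast species, purified on glutathione Sepharose, were incubated at 10 μg/ml overnight at 4°C on membranes of synthetic 15-mer peptides in which cysteines were replaced with serines. Binding signal is the normalized, background-subtracted spot intensity averaged over replicates, in domain-specific arbitrary units.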
# AgBbc1 = biological target: AgBbc1
# How it was run: as §1
# AgBem1-D1 = biological target: AgBem1-D1
# How it was run: as §1
# AgBzz1-D1 = biological target: AgBzz1-D1
# How it was run: as §1
# AgBzz1-D2 = biological target: AgBzz1-D2
# How it was run: as §1
# AgCyk3 = biological target: AgCyk3
# How it was run: as §1
# AgFus1 = biological target: AgFus1
# How it was run: as §1
# AgHof1 = biological target: AgHof1
# How it was run: as §1
# AgHse1 = biological target: AgHse1
# How it was run: as §1
# AgLsb1 = biological target: AgLsb1
# How it was run: as §1
# AgLsb4 = biological target: AgLsb4
# How it was run: as §1
# AgMyo5 = biological target: AgMyo5
# How it was run: as §1
# AgNbp2 = biological target: AgNbp2
# How it was run: as §1
# AgRvs167 = biological target: AgRvs167
# How it was run: as §1
# AgSho1 = biological target: AgSho1
# How it was run: as §1
# AgSla1-D1-D2 = biological target: AgSla1-D1-D2
# How it was run: as §1
# AgSla1-D3 = biological target: AgSla1-D3
# How it was run: as §1
# CaAbp1-D1 = biological target: CaAbp1-D1
# How it was run: as §1
# CaAbp1-D2 = biological target: CaAbp1-D2
# How it was run: as §1
# CaBbc1 = biological target: CaBbc1
# How it was run: as §1
# CaBem1-D1 = biological target: CaBem1-D1
# How it was run: as §1
# CaBzz1-D1 = biological target: CaBzz1-D1
# How it was run: as §1
# CaBzz1-D2 = biological target: CaBzz1-D2
# How it was run: as §1
# CaCyk3 = biological target: CaCyk3
# How it was run: as §1
# CaFus1 = biological target: CaFus1
# How it was run: as §1
# CaHof1 = biological target: CaHof1
# How it was run: as §1
# CaHse1 = biological target: CaHse1
# How it was run: as §1
# CaLsb1 = biological target: CaLsb1
# How it was run: as §1
# CaLsb4 = biological target: CaLsb4
# How it was run: as §1
# CaMyo5 = biological target: CaMyo5
# How it was run: as §1
# CaNbp2 = biological target: CaNbp2
# How it was run: as §1
# CaRvs167 = biological target: CaRvs167
# How it was run: as §1
# CaRvs167-3 = biological target: CaRvs167-3
# How it was run: as §1
# CaSho1 = biological target: CaSho1
# How it was run: as §1
# CaSla1-D1-D2 = biological target: CaSla1-D1-D2
# How it was run: as §1
# CaSla1-D3 = biological target: CaSla1-D3
# How it was run: as §1
# ScAbp1 = biological target: ScAbp1
# How it was run: as §1
# ScBbc1 = biological target: ScBbc1
# How it was run: as §1
# ScBem1-D1 = biological target: ScBem1-D1
# How it was run: as §1
# ScBzz1-D1 = biological target: ScBzz1-D1
# How it was run: as §1
# ScBzz1-D2 = biological target: ScBzz1-D2
# How it was run: as §1
# ScCyk3 = biological target: ScCyk3
# How it was run: as §1
# ScFus1 = biological target: ScFus1
# How it was run: as §1
# ScHof1 = biological target: ScHof1
# How it was run: as §1
# ScHse1 = biological target: ScHse1
# How it was run: as §1
# ScLsb1 = biological target: ScLsb1
# How it was run: as §1
# ScLsb2 = biological target: ScLsb2
# How it was run: as §1
# ScLsb3 = biological target: ScLsb3
# How it was run: as §1
# ScLsb4 = biological target: ScLsb4
# How it was run: as §1
# ScMyo3 = biological target: ScMyo3
# How it was run: as §1
# ScMyo5 = biological target: ScMyo5
# How it was run: as §1
# ScNbp2 = biological target: ScNbp2
# How it was run: as §1
# ScPex13 = biological target: ScPex13
# How it was run: as §1
# ScRvs167 = biological target: ScRvs167
# How it was run: as §1
# ScSho1 = biological target: ScSho1
# How it was run: as §1
# ScSla1-D1-D2 = biological target: ScSla1-D1-D2
# How it was run: as §1
# ScSla1-D3 = biological target: ScSla1-D3
# How it was run: as §1
# SpAbp1-D1 = biological target: SpAbp1-D1
# How it was run: as §1
# SpBbc1 = biological target: SpBbc1
# How it was run: as §1
# SpBzz1-D1 = biological target: SpBzz1-D1
# How it was run: as §1
# SpBzz1-D2 = biological target: SpBzz1-D2
# How it was run: as §1
# SpCyk3 = biological target: SpCyk3
# How it was run: as §1
# SpHof1 = biological target: SpHof1
# How it was run: as §1
# SpHof1-2 = biological target: SpHof1-2
# How it was run: as §1
# SpHof1-3 = biological target: SpHof1-3
# How it was run: as §1
# SpHse1 = biological target: SpHse1
# How it was run: as §1
# SpLsb1 = biological target: SpLsb1
# How it was run: as §1
# SpLsb4 = biological target: SpLsb4
# How it was run: as §1
# SpMyo1 = biological target: SpMyo1
# How it was run: as §1
# SpNbp2 = biological target: SpNbp2
# How it was run: as §1
# SpPex13 = biological target: SpPex13
# How it was run: as §1
# SpRvs167 = biological target: SpRvs167
# How it was run: as §1
# SpSla1-D1-D2 = biological target: SpSla1-D1-D2
# How it was run: as §1
# SpSla1-D3 = biological target: SpSla1-D3
# How it was run: as §1
binder,measurement,setting,value
NNQRRKPLLLNIGDH,SPOT peptide array binding signal intensity,AgAbp1,108
same,SPOT peptide array binding signal intensity,AgBbc1,≤ 0
same,SPOT peptide array binding signal intensity,AgBem1-D1,≤ 0
same,SPOT peptide array binding signal intensity,AgBzz1-D1,≤ 0
same,SPOT peptide array binding signal intensity,AgBzz1-D2,54
same,SPOT peptide array binding signal intensity,AgCyk3,0.5
same,SPOT peptide array binding signal intensity,AgFus1,305
same,SPOT peptide array binding signal intensity,AgHof1,6
same,SPOT peptide array binding signal intensity,AgHse1,1660
same,SPOT peptide array binding signal intensity,AgLsb1,≤ 0
same,SPOT peptide array binding signal intensity,AgLsb4,≤ 0
same,SPOT peptide array binding signal intensity,AgMyo5,1
same,SPOT peptide array binding signal intensity,AgNbp2,68.5
same,SPOT peptide array binding signal intensity,AgRvs167,5.67
same,SPOT peptide array binding signal intensity,AgSho1,24.5
same,SPOT peptide array binding signal intensity,AgSla1-D1-D2,175
same,SPOT peptide array binding signal intensity,AgSla1-D3,5.5
same,SPOT peptide array binding signal intensity,CaAbp1-D1,330
same,SPOT peptide array binding signal intensity,CaAbp1-D2,458
same,SPOT peptide array binding signal intensity,CaBbc1,≤ 0
same,SPOT peptide array binding signal intensity,CaBem1-D1,≤ 0
same,SPOT peptide array binding signal intensity,CaBzz1-D1,≤ 0
same,SPOT peptide array binding signal intensity,CaBzz1-D2,≤ 0
same,SPOT peptide array binding signal intensity,CaCyk3,1.5
same,SPOT peptide array binding signal intensity,CaFus1,1030
same,SPOT peptide array binding signal intensity,CaHof1,≤ 0
same,SPOT peptide array binding signal intensity,CaHse1,21
same,SPOT peptide array binding signal intensity,CaLsb1,0.5
same,SPOT peptide array binding signal intensity,CaLsb4,≤ 0
same,SPOT peptide array binding signal intensity,CaMyo5,≤ 0
same,SPOT peptide array binding signal intensity,CaNbp2,528
same,SPOT peptide array binding signal intensity,CaRvs167,12
same,SPOT peptide array binding signal intensity,CaRvs167-3,35.8
same,SPOT peptide array binding signal intensity,CaSho1,420
same,SPOT peptide array binding signal intensity,CaSla1-D1-D2,≤ 0
same,SPOT peptide array binding signal intensity,CaSla1-D3,2.25
same,SPOT peptide array binding signal intensity,ScAbp1,442
same,SPOT peptide array binding signal intensity,ScBbc1,≤ 0
same,SPOT peptide array binding signal intensity,ScBem1-D1,3
same,SPOT peptide array binding signal intensity,ScBzz1-D1,16.5
same,SPOT peptide array binding signal intensity,ScBzz1-D2,≤ 0
same,SPOT peptide array binding signal intensity,ScCyk3,33
same,SPOT peptide array binding signal intensity,ScFus1,272
same,SPOT peptide array binding signal intensity,ScHof1,0.5
same,SPOT peptide array binding signal intensity,ScHse1,1820
same,SPOT peptide array binding signal intensity,ScLsb1,≤ 0
same,SPOT peptide array binding signal intensity,ScLsb2,≤ 0
same,SPOT peptide array binding signal intensity,ScLsb3,68
same,SPOT peptide array binding signal intensity,ScLsb4,≤ 0
same,SPOT peptide array binding signal intensity,ScMyo3,≤ 0
same,SPOT peptide array binding signal intensity,ScMyo5,≤ 0
same,SPOT peptide array binding signal intensity,ScNbp2,112
same,SPOT peptide array binding signal intensity,ScPex13,≤ 0
same,SPOT peptide array binding signal intensity,ScRvs167,4.33
same,SPOT peptide array binding signal intensity,ScSho1,676
same,SPOT peptide array binding signal intensity,ScSla1-D1-D2,37
same,SPOT peptide array binding signal intensity,ScSla1-D3,≤ 0
same,SPOT peptide array binding signal intensity,SpAbp1-D1,384
same,SPOT peptide array binding signal intensity,SpBbc1,0.5
same,SPOT peptide array binding signal intensity,SpBzz1-D1,136
same,SPOT peptide array binding signal intensity,SpBzz1-D2,≤ 0
same,SPOT peptide array binding signal intensity,SpCyk3,≤ 0
same,SPOT peptide array binding signal intensity,SpHof1,93.2
same,SPOT peptide array binding signal intensity,SpHof1-2,2.5
same,SPOT peptide array binding signal intensity,SpHof1-3,892
same,SPOT peptide array binding signal intensity,SpHse1,1730
same,SPOT peptide array binding signal intensity,SpLsb1,≤ 0
same,SPOT peptide array binding signal intensity,SpLsb4,≤ 0
same,SPOT peptide array binding signal intensity,SpMyo1,≤ 0
same,SPOT peptide array binding signal intensity,SpNbp2,133
same,SPOT peptide array binding signal intensity,SpPex13,≤ 0
same,SPOT peptide array binding signal intensity,SpRvs167,≤ 0
same,SPOT peptide array binding signal intensity,SpSla1-D1-D2,≤ 0
same,SPOT peptide array binding signal intensity,SpSla1-D3,≤ 0

# From the supplement of paper PMC4466140
